This is a sample that favours compounds with a hit; in the whole collection about 11% have one here.
ALDH1A1 inh – inhibitors of human aldehyde dehydrogenase 1A1; P00352; Purified ALDH1A1, NADH fluorescence, propionaldehyde substrate; Potency, µM (doses to about 75.3 µM), most hits filed as inhibitors; 7.3% of 220,000 active; active = well fitted inhibition curve with a large enough effect, not every such curve was filed as active; inconclusive = small, poorly fitted or top-dose-only effect, or another doubt; inactive = no such curve, though single readings can be large or run the other way
CBFb-RUNX1 inh – blocks binding between human CBF-beta and RUNX1; Q01196+Q13951; AlphaScreen CBFb-His/RUNX1-biotin binding, biochemical; Potency, µM (doses to about 59.8 µM), hits mostly inhibitors; 230,000 tested, under 10 active; AID 1477
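Room-temperature protein-protein interaction test with 30 nM each of His-tagged CBF-beta and biotinylated RUNX1, 15 min with compound, then 90 min with nickel plus streptavidin beads. Signal read in AlphaScreen mode.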
HTT ATP protect – Huntington cell model cytoprotection by ATP luminescence; AID 1471; Potency, µM (highest dose often 56.4 µM), actives largely listed as activators; 0.14% of 230,000 active; PC12 HTT-Q103 induced, cytoprotection, ATP luminescence, 40 h; also: nearly all actives have a fitted effect of over 45% in size
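Compounds added alongside 100 nM tebufenozide, which induces toxic Q103 huntingtin exon 1-GFP in stable PC12 cells; surviving cells quantified by luminescent ATP measurement. Medium: phenol red-free DMEM, 5% equine and 5% calf serum.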
HTT aggregate – reduces HttQ103-GFP aggregates in PC12 cells. PC12 HttQ103-GFP aggregates, Acumen cytometry, 40 h. Potency, µM (doses to about 46.1 µM), usual class: inhibitors. 1.1% of 220,000 active; also: nearly all actives have a fitted effect of over 60% in size
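Aggregate formation scored by laser-scanning cytometer (488 excitation, 500–530 emission) in lysed PC12 cells expressing Q103-GFP after 100 nM tebufenozide induction; library tested in dose series, with ATPLite reagent added in the multiplex.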
PNC assembly inh – blocks assembly of the perinucleolar compartment; PC3M PTB-GFP, PNC prevalence imaging, 16 h; hits give low values; activity change (PNC), negative = inhibition, % at 10 µM; 3.1% of 140,000 active; AID 2417;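 active = readout at or below -70, meaning at least 70% loss of cells showing the perinucleolar compartment, a nuclear body marking cancer cells; inconclusive = readout between -30 and a set limit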
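Compounds are pinned in duplicate onto adhered PC3M cells stably expressing GFP-tagged PTB and incubated 16 h at 37 C. Cells are then fixed, nuclei stained with Hoechst, and PNC-positive cells counted.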
HPGD inh – inhibitors of human 15-hydroxyprostaglandin dehydrogenase (HPGD); purified HPGD, NADH fluorescence kinetic, PGE2 substrate; Potency, µM, most hits filed as inhibitors; AID 894; 4.3% of 150,000 active; active = well fitted inhibition curve with a large enough effect, not every such curve was filed as active; inconclusive = small, poorly fitted or top-dose-only effect, or another doubt; inactive = no such curve, though single readings can be large or run the other way
Target sequence (P15428 whole entry, looked up): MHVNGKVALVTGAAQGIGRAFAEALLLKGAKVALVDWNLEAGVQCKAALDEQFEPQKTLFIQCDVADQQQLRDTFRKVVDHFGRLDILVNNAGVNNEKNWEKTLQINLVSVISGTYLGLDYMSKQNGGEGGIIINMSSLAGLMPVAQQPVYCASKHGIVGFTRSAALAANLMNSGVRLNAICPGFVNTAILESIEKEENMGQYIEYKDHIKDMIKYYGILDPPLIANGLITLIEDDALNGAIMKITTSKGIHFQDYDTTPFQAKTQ
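20 nM HPGD preincubated 15 min at room temperature with compound in 50 mM Tris-HCl pH 8, 0.01% Tween 20. Started with 1 mM NAD+ and 30 uM prostaglandin E2; NADH fluorescence (360/450 nm) read 5 times over 30-s intervals, last minus first.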
Numbers stand for hits; i = inactive; ? = inconclusive; nt = no result given; [ ] = another dose, or the depositor's remark. Unless noted, calls follow the shape of the dose curve; as a rule, active = well fitted curve in the direction sought with a large enough effect; inconclusive = small, poorly fitted or top-dose-only effect, or another doubt; inactive = no such curve, though single readings can be large; an effect the other way counts as inactive or inconclusive.

SMILES | ALDH1A1 inh | CBFb-RUNX1 inh | HTT ATP protect | HTT aggregate | PNC assembly inh | HPGD inh
CC(=O)ON(C(C)=O)S(=O)(=O)c1ccc(Cl)cc1 | i | i | i | nt | nt | i
Cc1ccc(O)c(C(=O)c2cc(C#N)c(=O)n(-c3c(C)n(C)n(-c4ccccc4)c3=O)c2)c1 | i | i | i | i | i | i
CCOc1ccc(N/C=C/C(=O)c2ccc3ccccc3c2)c([N+](=O)[O-])c1 | i | i | i[10 µM] | i | i | i
CC(=O)N[C@@H]1CONC1=O | i[13.5 µM] | nt | i[10 µM] | nt | nt | i
O=C(CSC1=NCCS1)N1CCOCC1 | i | i | i | i | i | i
CC(C)[C@@H](OCc1ccccc1)[C@H](C)/C=N\OC[C@@H](O)COCc1ccco1 | i[13.5 µM] | i[13.1 µM] | i[10 µM] | nt | nt | nt
CCOc1cc(NC2CS(=O)(=O)CC2O)c(OCC)cc1NC(=O)c1ccccc1 (centres undefined) | 12.6µM | i | i | i | i | i
Cc1ccnc(SCC(=O)N2CCc3ccccc3C2)n1 | 17.8µM | i | i[10 µM] | i[9.22 µM] | nt | nt
Cn1cc(-c2nc3cncnc3n(Cc3ccccc3Cl)c2=O)c2ccccc21 | i | nt | i | nt | nt | nt
COc1ccc(CCN2C(=O)C3C4CC(C5C(C(=O)O)=NOC45)C3C2=O)cc1OC (centres undefined) | i | i | i | i | i | i
O=C1c2ccccc2C(=O)N1CSc1nnc2c3ccccc3n(CCc3ccccc3)c2n1 | 17.8µM | i | i | i | i | i
COc1cccc([C@@H]2Oc3ccc(OC)cc3/C(=N/OC[C@@H](C)[C@H](OCc3ccccc3)C(C)C)[C@@H]2O)c1 | i[13.5 µM] | i[13.1 µM] | i[10 µM] | nt | nt | nt
O=C(O)c1ccc(NS(=O)(=O)Cc2ccccc2)cc1 | i[13.5 µM] | nt | i[10 µM] | nt | nt | i
CC(C)CNC(=S)NNC(=O)c1csc2c1CCCC2 | i | i | i | i | i | i
CC(=O)OCCCN1c2ccccc2Nc2nnc(-c3ccccc3)cc21 | i | i | i | i | i | i
CCOC(=O)c1nc2sc3c(c2c(=O)[nH]1)CCCC3 | ? | i | i | i | -86.5 | ?
CCC(=O)N1CC23C=CC(CC2CC12CCCCC2)O3 (centres undefined) | 15.8µM | i | i | i | -124.2 | i
COc1cccc(/C(O)=C2/C(=O)C(=O)N(CCN3CCOCC3)C2c2cccnc2)c1 (centres undefined) | 3.5µM | i | i[10 µM] | i[9.22 µM] | i | i
Clc1ccc(-c2nnc(-c3ccc(Br)cc3)c(N3CCSCC3)n2)cc1 | i | i | i | i | i | i
Nc1nc(F)cc(N2CCCCCC2)n1 | i | i | i | i | nt | nt
CCOC(=O)N/N=C/c1cn(Cc2ccc(Cl)cc2)c2ccccc12 | i | i | nt | i | -105 | i
CCOC(=O)c1sc(=S)n(-c2ccc(C)cc2)c1N | 14.1µM | i | i | i | nt | nt
CC1NC2(C(=O)N(Cc3ccccc3)c3ccccc32)C2C(=O)N(c3ccccc3)C(=O)C12 (centres undefined) | 14.1µM | i | i | ? | i | i
CC(C)(C)NC(=O)Nc1ccc(F)c(Cl)c1 | i | i | i | 13µM | nt | nt
COc1cc(C#CC#CCN2CCCCC2)ccc1O | 1.6µM | i | i | i | ? | 14µM
SMILES | ALDH1A1 inh | CBFb-RUNX1 inh | HTT ATP protect | HTT aggregate | PNC assembly inh | HPGD inh
O=Cc1ccccc1OS(=O)(=O)c1ccccc1 | 13µM | i | i[10 µM] | i | i | i
O=C(Cc1cccs1)N1CCC(c2nc3c(nnn3Cc3ccc(F)cc3)c(=O)[nH]2)CC1 | i | i | i | ? | ? | 14µM
CC(C)=CCC/C(C)=C/CO/N=C1/C[C@@H](O)[C@@H](O)[C@@H]2[C@@H]3C(=O)N(Cc4ccccc4)C(=O)[C@H]3CC[C@@H]12 | i[13.5 µM] | i[13.1 µM] | ? | nt | nt | nt
CC(C)c1ccc(C(=O)NN2C(=O)C3CCCCC3C2=O)cc1 (centres undefined) | i | i | i[10 µM] | i | i | i
COc1ccc(C)cc1NC(=O)C1CCCN(S(=O)(=O)c2c(C)noc2/C=C/N(C)C)C1 (centres undefined) | nt | nt | i | nt | nt | nt
COc1cc(NCCC(=O)c2cccs2)c(OC)cc1Cl | 1.4µM | i | i[10 µM] | i | nt | nt
CCOc1cc(/C=C2/SC(=S)N(C)C2=O)ccc1Oc1ccc([N+](=O)[O-])cc1[N+](=O)[O-] | 0.398µM | i | i | i | nt | nt
CC(=O)Nc1ccc(S(=O)(=O)Nc2nc3ccccc3nc2Nc2ccc(S(N)(=O)=O)cc2)cc1 | ? | i | i[10 µM] | i | i | ?
O=C1CC(N2CCC(c3nc4ccccc4o3)CC2)C(=O)N1c1ccc(Cl)c(C(F)(F)F)c1 (centres undefined) | 8.91µM | i | i | i | i | 20µM
COC(=O)CN1CC(=O)c2ccccc2S1(=O)=O | nt | i | nt | nt | nt | nt
Cc1cc(N2CCOCC2)nc2ccc(Cc3ccc4nc(N5CCOCC5)cc(C)c4c3)cc12 | ? | nt | i[10 µM] | nt | nt | ?
